Source: PubChem (ICCB-Longwood Screening Facility, Harvard Medical School)
This excerpt belongs to a sample that is enriched for hits.
MgrA-DNA mod – S. aureus MgrA activity modulators, primary screen, biochemical, S. aureus Newman, fluorescence polarization; AID 602314, 2012; actives 0.13% (n = 84,000); inhibition, % (no concentration beside the values); MgrA-DNA binding; in the data active = inhibition above about 30%, passing the limit was not always enough;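 note: 0% = protein plus DNA without compound and 100% = DNA alone without protein; higher means less MgrA bound to DNA so lower polarization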
An asterisk follows results filed as active.

How did C=Cc1c(C)/c2[n-]/c1=C\c1[n-]c(c(CC)c1C)/C=c1\[n-]c3c(c1C)C(=O)C(C(=O)[O-])C=3c1[n-]c(c(C)c1CCC(=O)[O-])\C=2.[Cu].[Na+].[Na+] (stereo not drawn) do in these assays?
MgrA-DNA mod: 88.0*

How did NS(=O)(=O)c1ccc(NC(=O)c2cc(-c3ccccc3)nc3ccccc23)cc1 do in these assays?
MgrA-DNA mod: -2.3

Results for COc1ccc(C(=O)c2ccccc2C(=O)O)cc1 ?
MgrA-DNA mod: -1.5

Results for Cc1ccc(/C=C2/SC(=S)N(CCc3ccc(Cl)cc3)C2=O)o1 ?
MgrA-DNA mod: -2.1

Results for O=C1NC(=O)N(C2CCCCC2)C(=O)/C1=C\C=C\c1ccco1 ?
MgrA-DNA mod: 5.3

How did Fc1ccc(-n2cc(-c3ccccc3)c3c(NCc4ccccc4)ncnc32)cc1 do in these assays?
MgrA-DNA mod: 0.3

Results for COC(=O)c1cc(C(=O)OC)c(C(=O)OC)cc1C(=O)OC ?
MgrA-DNA mod: -3.3

How did COc1ccc2c3c(cccc13)C(=O)CC2 do in these assays?
MgrA-DNA mod: 69.0*

Results for Clc1ccc(-c2cnc3[n+](c2)[C@H](CBr)CS3)cc1 ?
MgrA-DNA mod: -4.8

Results for O=C(Cn1c(=O)c2sccc2n(CC(=O)Nc2cccc(F)c2)c1=O)NCCc1ccccc1 ?
MgrA-DNA mod: -1.6

Results for O=C(COc1cccc(Br)c1)NCC1CCCO1 (stereo not drawn) ?
MgrA-DNA mod: -1.3

What do the screens show for `COc1cccc2c1C(=O)c1c(O)c3c(c(O)c1C2=O)C[C@@](O)(C(C)=O)C[C@@H]3OC1CC(N)C(O)C(C)O1` (stereo partly drawn)?
MgrA-DNA mod: active

What do the screens show for `O=C1CCN(c2ccc(Cl)cc2)N1`?
MgrA-DNA mod: 2.4

How did Cc1ccc(S(=O)(=O)N/N=C2\C3CN4CCN(C3)CC2(c2ccccc2)C4)cc1 do in these assays?
MgrA-DNA mod: 1.5

How did NS(=O)(=O)c1cc([N+](=O)[O-])c(N2CCNCC2)s1 do in these assays?
MgrA-DNA mod: -0.5

What do the screens show for `COC(=O)c1ccc(NC(=O)CSC2=NCCS2)cc1`?
MgrA-DNA mod: 0.1

How did OC(C#CCN1CCOCC1)(c1ccccc1)c1ccccc1 do in these assays?
MgrA-DNA mod: -2.1

Results for O=C(O)Cc1c[nH]c2ccccc12 ?
MgrA-DNA mod: 1.4

Results for CN(C)Cc1ccccc1C(O)c1ccccc1 (stereo not drawn) ?
MgrA-DNA mod: -0.2

Results for Nc1ccc(N2CCCC2)cc1 ?
MgrA-DNA mod: 56.8*

What do the screens show for `O=C(/C=C/c1ccccc1)/C=C/c1ccco1`?
MgrA-DNA mod: 32.5

What do the screens show for `O=C1c2cccc3c([N+](=O)[O-])ccc(c23)C(=O)N1Cc1cccnc1`?
MgrA-DNA mod: 60.5*

How did Cc1c(=O)n(OCc2ccc(Cl)cc2)c2ccccc2[n+]1[O-] do in these assays?
MgrA-DNA mod: 0.2

What do the screens show for `CCc1ccc(-n2c(SCC(=O)NCC(C)C)nnc2-c2ccncc2)cc1`?
MgrA-DNA mod: 2.1

How did COc1cc(/C=C2/C(=O)N(c3ccc(F)cc3)N=C2C)ccc1OCc1ccc(F)cc1 do in these assays?
MgrA-DNA mod: 2.4

What do the screens show for `COC(=O)c1ccc2c3c(cccc13)CC2`?
MgrA-DNA mod: 0.3

Results for O=c1c2ccccc2c2ccccc2c(=O)n1Cc1cccnc1 ?
MgrA-DNA mod: 2.5

Results for CNS(=O)(=O)c1cc(Br)ccc1I ?
MgrA-DNA mod: 1.6

How did CCC(SC1=NCCS1)C(=O)Nc1ccccc1OC (stereo not drawn) do in these assays?
MgrA-DNA mod: -2.8

What do the screens show for `CC(=O)Nc1c(Cl)cc(Cl)c2cccnc12`?
MgrA-DNA mod: -1.2

What do the screens show for `O=c1[nH]nc(-c2ccccc2)c2cc3c(=O)[nH]nc(-c4ccccc4)c3cc12`?
MgrA-DNA mod: -0.9

Results for COc1ccc(C(=O)O)cc1S(=O)(=O)N(C)c1ccccc1 ?
MgrA-DNA mod: 0.7

Results for C=CCN1C(=O)/C(=c2\sc3n(c2=O)C(c2ccccc2Cl)C(C(=O)OC)=C(C)N=3)c2ccccc21 (stereo not drawn) ?
MgrA-DNA mod: 2.3

How did CCc1ccc(S(=O)(=O)c2c(C(=O)c3ccccc3)cnc3cc4c(cc23)OCCO4)cc1 do in these assays?
MgrA-DNA mod: -2.2

Results for CCc1cc2cc(C)cc(C)c2nc1SCC(=O)N1CCN(C(=O)c2ccco2)CC1 ?
MgrA-DNA mod: 2.5

How did Cc1ccc(S(=O)(=O)N2CCC(CNC(=O)c3cccs3)CC2)cc1 do in these assays?
MgrA-DNA mod: -5.1

How did O=C1C=CC(=O)C(c2ccc(C(=O)O)cc2)=C1 do in these assays?
MgrA-DNA mod: 82.8*

How did Cc1ccc(-c2[nH]ncc2CN(C)Cc2ccccc2)cc1 do in these assays?
MgrA-DNA mod: -7.2

What do the screens show for `COc1ccc(OC(=O)c2cscc2Sc2ccc(Cl)cc2)cc1`?
MgrA-DNA mod: -1.4

What do the screens show for `COc1ccc([C@H]2Sc3ccccc3N(CCN(C)C)C(=O)[C@H]2OC(C)=O)cc1`?
MgrA-DNA mod: 96.2*

Results for Cc1cc(-c2ccccc2N)nc2ccccc12 ?
MgrA-DNA mod: -3.7

Results for O=C1N/C(=N\c2ccccn2)SC1Cc1ccc(F)cc1 (stereo not drawn) ?
MgrA-DNA mod: 2.3

How did Cc1ccc(SC(=O)c2ccno2)cc1 do in these assays?
MgrA-DNA mod: 7.5

Results for CCN(CC)Cc1cc(O)c(CN(CC)CC)cc1O ?
MgrA-DNA mod: 59.5*

How did CCOC(=O)COc1c(Cl)cc(/C=C2/N=C(c3ccco3)OC2=O)cc1OCC do in these assays?
MgrA-DNA mod: 2.6

Results for COC(=O)N1c2ccccc2C=CC1C#N (stereo not drawn) ?
MgrA-DNA mod: 2.1

What do the screens show for `CN1C(=O)CN(C2CCCCC2)C(=O)c2ccccc21`?
MgrA-DNA mod: 1.9

Results for Cc1cc(C)c2nc(N3CCCN(C(=O)c4ccco4)CC3)c(C#N)cc2c1 ?
MgrA-DNA mod: 48.6*

How did CC(C)(C)C(=O)C1C2C3COC(O3)C(=O)C2C2C=Cc3ccccc3N21 (stereo not drawn) do in these assays?
MgrA-DNA mod: 41.5*

Results for O=S(=O)(c1ccc2c(c1)OCCO2)N1CCCCC1c1cccnc1 (stereo not drawn) ?
MgrA-DNA mod: 57.8*

Results for O=c1c(-c2ccc(Oc3ccccc3)cc2)[n+]([O-])c2ccccc2n1O ?
MgrA-DNA mod: 5.0

Results for COc1cc2c(cc1OC)C(CC(=O)Nc1ccccc1)C(=O)N(C(C)=O)N=C2C (stereo not drawn) ?
MgrA-DNA mod: 4.3

Results for O=C(CSc1cccs1)Nc1ccc(F)cc1F ?
MgrA-DNA mod: 0.0

Results for O=S(=O)(c1cccc(C(F)(F)F)c1)N1CCCC1c1cccnc1 (stereo not drawn) ?
MgrA-DNA mod: 1.5

What do the screens show for `C/C(=N\NS(C)(=O)=O)c1ccc(Br)cc1`?
MgrA-DNA mod: -0.2

How did CCN(CC)Cc1cc(C2N(C(C)=O)c3cccc4cccc(c34)N2C(C)=O)ccc1O do in these assays?
MgrA-DNA mod: -1.2

What do the screens show for `COc1cccc(=O)c2c(C)oc(C)c12`?
MgrA-DNA mod: 43.3*

What do the screens show for `C(=Nc1ccc(-c2csnn2)cc1)c1cccnc1`?
MgrA-DNA mod: 2.2

Results for C=CCn1c(SCC(=O)NC(C)C)nnc1-c1ccc2ncccc2c1 ?
MgrA-DNA mod: -2.8

Results for O=C1C2C3C=CC(O3)C2C(=O)N1c1ccc(Cl)c(C(F)(F)F)c1 (stereo not drawn) ?
MgrA-DNA mod: 3.8

What do the screens show for `CCOc1ccc(NC2=CC(=O)C=CC2=O)cc1`?
MgrA-DNA mod: 56.0*

Results for CCOc1ccc(NC2=CC(=O)CCC2)cc1 ?
MgrA-DNA mod: -1.1

What do the screens show for `CN1CCCc2cc(/C=C3\CCC(C4CCCC4)C3=O)ccc21` (stereo not drawn)?
MgrA-DNA mod: -1.3

What do the screens show for `O=S(=O)(c1ccc2nsnc2c1)N1CCCCC1c1cccnc1` (stereo not drawn)?
MgrA-DNA mod: -2.0

What do the screens show for `COc1ccc(CN2CCN(Cc3ccco3)CC2)c(OC)c1OC`?
MgrA-DNA mod: -0.7

How did O=C(Nc1ccccc1Cl)N1CCc2ccccc2C1 do in these assays?
MgrA-DNA mod: -0.2

What do the screens show for `CCc1ccc(C2=CC(=O)C=CC2=O)cc1`?
MgrA-DNA mod: 14.6
